Data from PubChem BioAssay (NCATS).
Unmarked numbers belong to inactive results. Inconclusive results are not listed. Active and inactive are the calls of the source. Unless noted, the call rests on the fitted dose curve; in most records, active means well fitted curve in either direction with a large enough effect (not every such curve was filed as active); inconclusive means small, poorly fitted or top-dose-only effect, or another doubt; inactive means flat fitted curve, though single readings scatter.

Columns and labels:
[1] = target: Lysosomal acid glucosylceramidase (Homo sapiens) (UniProt P04062); experiment: Glucocerebrosidase-p2 (AID 348; in the data active means potency below about 10 µM; further: potency means the concentration at half of the fitted maximal effect); settings: purified GBA, blue fluorogenic substrate, 40 min
Sequence of Lysosomal acid glucosylceramidase (Homo sapiens) (P04062 whole entry, looked up): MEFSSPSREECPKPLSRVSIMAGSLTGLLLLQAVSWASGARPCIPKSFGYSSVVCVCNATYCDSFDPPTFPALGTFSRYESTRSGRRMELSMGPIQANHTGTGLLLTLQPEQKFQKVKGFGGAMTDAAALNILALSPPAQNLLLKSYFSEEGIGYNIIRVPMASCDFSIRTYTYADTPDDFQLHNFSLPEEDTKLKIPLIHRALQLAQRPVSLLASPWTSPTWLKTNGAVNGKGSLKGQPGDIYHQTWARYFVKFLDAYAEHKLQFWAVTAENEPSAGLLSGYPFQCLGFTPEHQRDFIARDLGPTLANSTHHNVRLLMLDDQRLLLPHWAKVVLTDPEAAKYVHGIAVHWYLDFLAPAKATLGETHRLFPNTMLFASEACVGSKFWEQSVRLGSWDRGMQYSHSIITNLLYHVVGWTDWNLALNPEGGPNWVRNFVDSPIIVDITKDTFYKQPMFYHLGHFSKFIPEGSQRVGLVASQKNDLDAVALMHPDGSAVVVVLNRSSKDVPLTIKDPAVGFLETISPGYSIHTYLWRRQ
Procedure, shortened: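 Compounds titrated from 0.6 nM upwards against 0.2 nM enzyme in pH 5.9 citric acid/KH2PO4, taurocholate, tween-20; blue fluorogenic substrate 80 uM, 40 min room temperature, stopped and read Ex 365/Em 440 for AC50.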

[2] = AP1 Signaling Pathway (AID 357); settings: ME-180 AP-1-bla reporter, EGF-induced, beta-lactamase ratio, 5 h; at 7.69 µM (top of the series) unless noted;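 further: ME-180 reporter cells stimulated with EGF at its EC50 level; on the % scale 0 is the no-effect control and ±100 the full control effect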
Procedure, shortened: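 AP-1-bla ME-180 cells, Opti-MEM + 0.5% dialyzed FBS, plated overnight 37 °C. Cpd titration + EC50 EGF, 5 h 37 °C. CCF4 2.5 h RT; ex 405, em 460/530 ratio → %activity, AC50.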

[3] = target: Cytochrome P450 1A2 (Homo sapiens) (UniProt P05177); experiment: p450-cyp1a2 (AID 410; calls by dose curve; further: potency means the concentration at half of the fitted maximal effect;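 on activity change, negative = inhibition: -100% = full effect of reference inhibitor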); settings: recombinant CYP1A2, luciferin-ME demethylation, luminescence; series mostly up to 11.4 µM
Sequence of Cytochrome P450 1A2 (Homo sapiens) (P05177 whole entry, looked up): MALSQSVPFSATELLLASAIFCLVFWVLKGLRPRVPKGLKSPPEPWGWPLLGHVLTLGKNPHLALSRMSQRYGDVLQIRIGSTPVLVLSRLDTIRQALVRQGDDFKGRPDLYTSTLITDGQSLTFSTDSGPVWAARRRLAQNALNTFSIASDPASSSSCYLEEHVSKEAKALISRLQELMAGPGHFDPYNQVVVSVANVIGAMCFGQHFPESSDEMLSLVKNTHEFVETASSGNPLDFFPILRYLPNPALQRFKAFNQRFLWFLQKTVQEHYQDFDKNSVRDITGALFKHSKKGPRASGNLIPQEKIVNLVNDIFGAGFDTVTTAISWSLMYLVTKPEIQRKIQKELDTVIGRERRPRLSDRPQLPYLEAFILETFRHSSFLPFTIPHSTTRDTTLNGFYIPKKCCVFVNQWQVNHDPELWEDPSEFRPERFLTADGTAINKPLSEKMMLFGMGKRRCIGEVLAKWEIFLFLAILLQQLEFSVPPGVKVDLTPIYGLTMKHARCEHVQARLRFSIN
Procedure, shortened: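 Luminescent readout of luciferin formed from Luciferin-ME by human CYP1A2; data normalized against complete inhibition by 57 uM furafylline. Enzyme 20nM, substrate 100uM at Km, 100mM KPO4 buffer, 60 min reaction at room temperature.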

[4] = NFAT Signaling Pathway (AID 444); settings: Jurkat NFAT-bla M1, carbachol, beta-lactamase ratio, 5 h; at 7.69 µM (top of the series) unless noted;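 further: carbachol stimulus at about its EC50 of 1 µM final; on the % scale 0 is the no-effect control and ±100 the full control effect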
Procedure, shortened: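 Jurkat cells carrying an NFAT-driven β-lactamase reporter and co-transfected muscarinic M1 receptor were treated with compound plus carbachol (1 uM final, an EC50 level) for 5 h at 37 °C. CCF4 loading followed for 1 h at RT; 460/530 nm ratio gave %activity.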

[5] = Stat Signaling Pathway (AID 446); settings: ME-180 SIE beta-lactamase reporter, IL-6 stimulated, 5 h; at 7.69 µM (top of the series) unless noted;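 further: ME-180 cervical cancer cells given 40 pM IL-6 alongside compound; SIE-controlled beta-lactamase reporter measured as 460/530 nm FRET emission ratio; on the % scale 0 is the no-effect control and ±100 the full control effect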
Procedure, shortened: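 IL-6/STAT signaling read in ME-180 cells via an SIE beta-lactamase reporter. Stimulus was 40 pM IL-6 (its AC50) for 5 hrs, so both activation and inhibition register.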

[6] = target: Glucocorticoid receptor (Homo sapiens) (UniProt P04150); experiment: GR-GFP Redistribution (AID 450;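 active means compounds whose dose series gives a full or clear partial fitted curve of increased nuclear translocation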; further: potency means the concentration at half of the fitted maximal effect); settings: U2OS GR-GFP nuclear translocation, laser cytometry, 2 h
Sequence of Glucocorticoid receptor (Homo sapiens) (P04150 whole entry, looked up, the tested form may be a part): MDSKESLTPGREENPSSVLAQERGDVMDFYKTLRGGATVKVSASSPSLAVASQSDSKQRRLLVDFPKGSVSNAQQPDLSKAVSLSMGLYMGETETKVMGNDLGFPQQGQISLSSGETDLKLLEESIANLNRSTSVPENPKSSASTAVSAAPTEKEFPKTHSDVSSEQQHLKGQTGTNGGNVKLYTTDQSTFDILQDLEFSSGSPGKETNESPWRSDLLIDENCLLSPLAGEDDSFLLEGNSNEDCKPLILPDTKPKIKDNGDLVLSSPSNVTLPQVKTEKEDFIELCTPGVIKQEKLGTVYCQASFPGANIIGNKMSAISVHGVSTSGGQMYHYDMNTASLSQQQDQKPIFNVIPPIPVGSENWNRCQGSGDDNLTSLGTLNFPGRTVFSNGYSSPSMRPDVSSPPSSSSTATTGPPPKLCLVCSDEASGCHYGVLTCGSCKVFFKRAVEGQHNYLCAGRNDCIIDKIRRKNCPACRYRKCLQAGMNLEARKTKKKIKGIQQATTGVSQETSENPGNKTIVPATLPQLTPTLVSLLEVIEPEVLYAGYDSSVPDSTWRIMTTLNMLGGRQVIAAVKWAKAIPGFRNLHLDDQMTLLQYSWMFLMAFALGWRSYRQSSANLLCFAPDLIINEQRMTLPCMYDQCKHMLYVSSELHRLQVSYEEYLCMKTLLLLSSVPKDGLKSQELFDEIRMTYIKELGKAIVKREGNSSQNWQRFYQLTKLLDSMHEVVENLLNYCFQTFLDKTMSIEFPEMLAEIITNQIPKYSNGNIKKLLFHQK

[7] = target: Glucocorticoid receptor (Homo sapiens) (UniProt P04150); experiment: GR-EFC Redistribution (AID 451; calls by dose curve; further: potency means the concentration at half of the fitted maximal effect); settings: CHO-K1 GR-EFC translocation, beta-gal luminescence, 2 h
Procedure, shortened: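 CHO-K1 cells stably expressing nuclear-localized β-gal enzyme acceptor and GR fused C-terminally to the enzyme donor fragment; ligand-driven nuclear translocation restores β-gal by complementation. Compounds titrated up to 46 uM final, 2 h at 37 °C; luminescence read.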

[8] = target: Mitogen-activated protein kinase 10 (Mus musculus) (UniProt Q61831); experiment: JNK3 AlphaScreen Assay (AID 530); settings: JNK3 lysate, c-Jun phosphorylation; series mostly up to 11.4 µM;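 further: kinase came from lysate of stimulated human HepG2 cells; signal reports phosphorylation of biotinylated GST-cJun 1-79 at Ser73 with 10 µM ATP; on the % scale 0 is the no-effect control and ±100 the full control effect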
Procedure, shortened: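 Inhibitors reduce antibody binding to phosphorylated biotin-cJun, lowering AlphaScreen luminescence. Lysates from HepG2 cells pre-activated by IL-1beta plus TNF-alpha supplied JNK3; compounds were titrated.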

[9] = target: 3',5'-cyclic-AMP phosphodiesterase 4B (Homo sapiens) (UniProt Q07343); experiment: qHTS Assay for Inhibitors of PDE-IV (AID 607; active means well fitted activation curve with a large enough effect in the main read-out, with a control signal flat, not every such curve was filed as active; further: % of control where 0% means no effect); settings: HEK293 ACTOne CNG channel cells, membrane potential fluorescence; series mostly up to 22.9 µM
Sequence of 3',5'-cyclic-AMP phosphodiesterase 4B (Homo sapiens) (Q07343 whole entry, looked up): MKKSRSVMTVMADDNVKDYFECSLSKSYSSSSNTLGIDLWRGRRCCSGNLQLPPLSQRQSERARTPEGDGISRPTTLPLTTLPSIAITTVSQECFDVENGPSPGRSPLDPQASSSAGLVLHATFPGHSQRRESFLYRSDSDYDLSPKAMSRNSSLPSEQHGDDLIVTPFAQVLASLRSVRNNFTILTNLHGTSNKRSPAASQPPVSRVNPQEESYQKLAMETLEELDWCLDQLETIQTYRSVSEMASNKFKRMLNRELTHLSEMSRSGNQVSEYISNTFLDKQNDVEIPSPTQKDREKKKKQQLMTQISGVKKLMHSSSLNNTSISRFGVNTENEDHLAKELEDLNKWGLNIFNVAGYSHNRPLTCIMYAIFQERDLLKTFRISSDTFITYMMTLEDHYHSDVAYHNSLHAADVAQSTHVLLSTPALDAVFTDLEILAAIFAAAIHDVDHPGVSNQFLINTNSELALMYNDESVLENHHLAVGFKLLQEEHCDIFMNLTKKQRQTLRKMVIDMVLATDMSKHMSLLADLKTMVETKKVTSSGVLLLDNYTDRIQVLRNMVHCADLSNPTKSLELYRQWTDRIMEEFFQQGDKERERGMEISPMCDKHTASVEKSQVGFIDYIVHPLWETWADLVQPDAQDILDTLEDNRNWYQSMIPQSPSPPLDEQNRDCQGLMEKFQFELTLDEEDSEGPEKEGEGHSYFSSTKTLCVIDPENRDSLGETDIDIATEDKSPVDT
Procedure, shortened: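 Live HEK293 cells with a modified cyclic nucleotide-gated (CNG) channel report intracellular cAMP via membrane-potential dye fluorescence (ex 535/em 590 nm). Endogenous PDE-IV was targeted. Compounds were tested at up to 22.9 uM final; RO 20-1724 100 uM served as control.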

[10] = target: Cytochrome P450 2C19 (Homo sapiens) (UniProt P33261); experiment: qHTS Assay for Inhibitors and Substrates of Cytochrome P450 2C19 (AID 899; active means well fitted inhibition curve with a large enough effect; further: nearly all actives have a fitted effect of over 60% in size; further: potency means the concentration at half of the fitted maximal effect); settings: recombinant CYP2C19, luciferin-H EGE luminescence; series mostly up to 11.4 µM
Sequence of Cytochrome P450 2C19 (Homo sapiens) (P33261 whole entry, looked up): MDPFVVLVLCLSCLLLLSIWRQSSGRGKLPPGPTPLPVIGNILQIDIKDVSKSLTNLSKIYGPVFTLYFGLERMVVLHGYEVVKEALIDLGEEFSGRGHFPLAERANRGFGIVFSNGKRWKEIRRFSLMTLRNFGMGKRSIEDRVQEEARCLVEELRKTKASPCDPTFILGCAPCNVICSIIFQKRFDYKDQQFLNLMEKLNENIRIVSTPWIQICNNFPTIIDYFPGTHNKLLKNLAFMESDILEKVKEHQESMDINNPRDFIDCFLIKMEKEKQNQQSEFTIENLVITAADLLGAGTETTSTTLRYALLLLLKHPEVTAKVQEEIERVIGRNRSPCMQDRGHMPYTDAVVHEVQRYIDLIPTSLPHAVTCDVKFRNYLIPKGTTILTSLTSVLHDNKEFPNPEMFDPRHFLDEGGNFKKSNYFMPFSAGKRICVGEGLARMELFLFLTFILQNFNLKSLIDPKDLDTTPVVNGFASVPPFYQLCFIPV
Procedure, shortened: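 NADPH-dependent conversion of Luciferin-H EGE (10uM, at KM) by 5nM enzyme in 50mM KPO4, 60 min at 37C following 10 min compound preincubation. Stopped with luciferin detection buffer; luminescence read after 20 min.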

[11] = target: Cytochrome P450 2D6 (Homo sapiens) (UniProt P10635); experiment: qHTS Assay for Inhibitors and Substrates of Cytochrome P450 2D6 (AID 891; active means well fitted inhibition curve with a large enough effect; further: nearly all actives have a fitted effect of over 60% in size; further: potency means the concentration at half of the fitted maximal effect); settings: recombinant CYP2D6, luciferin-ME EGE luminescence; series mostly up to 11.4 µM
Sequence of Cytochrome P450 2D6 (Homo sapiens) (P10635 whole entry, looked up): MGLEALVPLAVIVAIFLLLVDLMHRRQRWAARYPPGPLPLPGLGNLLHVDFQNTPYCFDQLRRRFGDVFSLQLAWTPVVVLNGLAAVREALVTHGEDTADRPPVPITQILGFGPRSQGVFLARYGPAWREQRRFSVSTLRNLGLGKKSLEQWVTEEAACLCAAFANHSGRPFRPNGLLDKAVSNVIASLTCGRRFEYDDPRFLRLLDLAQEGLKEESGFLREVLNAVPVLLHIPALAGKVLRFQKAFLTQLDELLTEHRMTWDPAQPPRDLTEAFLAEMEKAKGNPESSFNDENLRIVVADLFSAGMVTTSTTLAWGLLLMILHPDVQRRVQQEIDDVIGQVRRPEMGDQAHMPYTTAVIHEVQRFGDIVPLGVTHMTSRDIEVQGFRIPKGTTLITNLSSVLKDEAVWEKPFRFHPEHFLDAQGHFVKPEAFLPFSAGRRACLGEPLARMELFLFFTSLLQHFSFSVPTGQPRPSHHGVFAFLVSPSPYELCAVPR
Procedure, shortened: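 Human CYP2D6 (5 nM) with 30 uM Luciferin-ME EGE (at Km) in 100 mM KPO4, compound preincubated 10 min, then NADPH regeneration system for 60 min at room temperature. Luciferin read by luminescence; normalized to 1.43 uM quinidine.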

[12] = qHTS Assay for Identification of Small Molecule Agonists for Hypoxia Response Element Signaling Pathway (AID 914; active means well fitted activation curve with a large enough effect in the signal ratio, with a control signal flat, not every such curve was filed as active; the % refers to the signal ratio; further: % of control where 0% means no effect); settings: ME-180 (cervical carcinoma) HRE-bla reporter, beta-lactamase ratio, CoCl2, 17 h; activation: hits give high values
Procedure, shortened: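 Compounds in a titration series were added to ME-180 reporter cells alongside an EC50 level of CoCl2. After 17 hours, beta-lactamase activity was read as the 460nm/530nm emission ratio of CCF4, giving AC50 values.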

Structure (SMILES)	Potency [1]	activity change, negative = inhibition [2]	Potency [3]	activity change, negative = inhibition [4]	activity, negative = inhibition [5]	Potency [6]	Potency [7]	Potency [8]	Potency [9]	Potency [10]	Potency [11]	activation [12]	activity change, negative = inhibition [3]
CC(C)CNc1nc(N)[nH]c(=O)c1NC=O	> 11.4 µM	9%	inactive	-1.94%	7.03%	> 46 µM	> 9.22 µM	inactive	inactive	inactive	–	–	–
CC(C)(C)COS(=O)OCC(C)(C)C	> 11.4 µM	-7.58%	inactive	3.4%	13.1%	> 46 µM	> 9.22 µM	inactive	inactive	inactive	–	–	–
CC1=NCC[N@@+]1(CCc1ccccc1)Cc1ccccc1	> 11.4 µM	-5.92%	inactive	-20.4%	11.6%	> 46 µM	> 9.22 µM	inactive	inactive	–	0.0501 µM (active)	–	–
Nc1ccc2[nH]cc(CCC(=O)O)c2c1	> 11.4 µM	4.94%	inactive	4.67%	6.65%	> 46 µM	> 9.22 µM	inactive	inactive	inactive	–	–	–
NNC(=O)c1ccc[n+](CCc2ccccc2)c1	> 11.4 µM	11.3%	inactive	-4.8%	-0.167%	> 46 µM	> 9.22 µM	inactive	inactive	–	2 µM (active)	–	–
CC(C)(C)c1ccc(O)c(CN(Cc2c(O)ccc3ccccc23)C2CCCCC2)c1	> 11.4 µM	-7.92%	3.98 µM (active)	-10.8%	-13.7%	> 46 µM	> 9.22 µM	inactive	inactive	2 µM (active)	0.794 µM (active)	2.73%	–
O=C(O)[C@@H]1[C@@H](C(=O)O)[C@]23C[C@@]2(C(=O)O)[C@]2(C(=O)O)CCC3=C3CCCC312	> 11.4 µM	10.3%	2.51 µM (active)	0.691%	-2.48%	> 46 µM	> 9.22 µM	inactive	inactive	–	inactive	–	–
CC(C)NC1(C(N)=O)CCN(Cc2ccccc2)CC1	> 11.4 µM	0.245%	–	-10.3%	-5.76%	> 46 µM	> 9.22 µM	inactive	inactive	–	0.631 µM (active)	–	7.6% [at 2.29 µM]
Nc1nc(Cl)cc(NCCO)n1	> 11.4 µM	-4.13%	inactive	10.4%	4.67%	> 46 µM	> 9.22 µM	inactive	inactive	inactive	inactive	–	–
CN(Cc1cc(Cl)cc(Cl)c1O)Cc1c(O)ccc2ccccc12	> 11.4 µM	-8.51%	0.631 µM (active)	-4.41%	-1.99%	> 46 µM	> 9.22 µM	inactive	inactive	1.26 µM (active)	1.26 µM (active)	–	–
CC(C)(C)c1ccc(OCC(=O)O)c(Cl)c1	> 11.4 µM	-2.54%	inactive	10.5%	-5.16%	> 46 µM	> 9.22 µM	inactive	inactive	inactive	–	–	–
CC[C@H]1CN(C)[C@H]2Cc3c([nH]c4ccccc34)C(=O)C[C@H]1[C@H]2C(=O)OC	> 11.4 µM	-2.14%	inactive	11.7%	8.84%	> 46 µM	> 9.22 µM	inactive	inactive	–	inactive	–	–
Cn1c(=O)c2[nH]c(CCCCc3nc4ccccc4[nH]3)nc2n(C)c1=O	> 11.4 µM	-12.7%	inactive	25%	5.57%	> 46 µM	> 9.22 µM	inactive	inactive	inactive	inactive	–	–
N=C(N)SCCCN	> 11.4 µM	2.32%	6.31 µM (active)	3.8%	5.52%	> 46 µM	> 9.22 µM	inactive	inactive	inactive	–	–	–
